Data as given in PMC7819943, “Rice protein-binding microarrays: a tool to detect cis-acting elements near promoter regions in rice”.
In all, about 39,000 sequences were measured (“fluorescence intensity (a.u.)”: median about 4,300, highest 2% from about 39,000 on). The sample as a whole holds a higher share of the highest values than the screen did.

Target: T1, OsSMF1 (Oryza sativa, UniProt Q6ZLB0 1-436)
T1 sequence: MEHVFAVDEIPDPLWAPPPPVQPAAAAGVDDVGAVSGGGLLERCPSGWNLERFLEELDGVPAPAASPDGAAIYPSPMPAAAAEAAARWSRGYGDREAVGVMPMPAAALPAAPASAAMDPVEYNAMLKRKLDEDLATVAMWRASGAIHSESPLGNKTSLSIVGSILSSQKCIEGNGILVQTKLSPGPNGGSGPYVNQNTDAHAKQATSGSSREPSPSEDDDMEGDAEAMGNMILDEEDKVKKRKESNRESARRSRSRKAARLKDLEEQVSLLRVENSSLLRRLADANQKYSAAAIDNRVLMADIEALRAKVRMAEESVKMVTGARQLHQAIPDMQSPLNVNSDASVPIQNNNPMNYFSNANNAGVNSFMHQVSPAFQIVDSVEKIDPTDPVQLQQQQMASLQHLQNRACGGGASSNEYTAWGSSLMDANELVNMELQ
Test: protein-binding microarray (RPBM); PBS, 2% BSA, 51.3 ng/ul salmon testes DNA, 50 uM zinc acetate, 200 nM TF, 25 C, 1 h; high values mean tight binding
Details: protein: recombinant; tags: N-terminal polyhistidine and DsRed monomer fusion (pET32a); chain copies: 2; label: CyDye5-dUTP incorporated in the synthesized complementary strand; 3' TTTTT single-stranded linker to array surface; dsDNA, one strand shown
Procedure, shortened: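 The binding signal is fluorescence intensity per feature, in arbitrary units, read on an Axon 4000B scanner. Polyhistidine- and DsRed-tagged transcription factors (N-terminal fusions) from E. coli BL21-CodonPlus were purified on Ni–NTA and applied at 200 nM for 1 h at 25 °C to a double-stranded, BSA-blocked custom Agilent array in buffer with 50 µM zinc acetate.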

For “TACAAAATCATCCATCAACCGCAAAATCAGATATCGACCGCGGAGTCACCTAGTGCAG”, which binding signal is on record?
Its binding signal is 3800 fluorescence intensity (a.u.).

For “CACACCCTTACTGTAGCTATCACTGCACAAAGCCAAAACCCGGAGTCACCTAGTGCAG”, which binding signal is on record?
Its binding signal is 43600 fluorescence intensity (a.u.).

With “GTACATCAAACATTATCAATATCGGACACATAATCCATTGCGGAGTCACCTAGTGCAG” as the sequence, how does the binding signal read?
Its binding signal is 3850 fluorescence intensity (a.u.).

“ACTGTTATTCCTACAGGCCAAAGCTGACCTAACCAATTCACGGAGTCACCTAGTGCAG” was tested. Which binding signal did it give?
The binding signal was 46800 fluorescence intensity (a.u.).

For “CCCGAAGCGGATTCGCGCACGGAAACCCACAGTCGATTCTCGGAGTCACCTAGTGCAG”, which binding signal is on record?
The binding signal was 3590 fluorescence intensity (a.u.).

For “AGTAAAAGGAGCCACGTAGGCGCCACGTCATCCAAAACCACGGAGTCACCTAGTGCAG”, which binding signal is on record?
The binding signal was 47600 fluorescence intensity (a.u.).

For “AGATTGCCATCGGACGCAGTAAAACGTGTCACTACCCCACCGGAGTCACCTAGTGCAG”, which binding signal is on record?
Its binding signal is 7590 fluorescence intensity (a.u.).

How did the binding signal turn out when “GGAGTAGATATTATCACTAGCTAGTCACACGGACACAGTGCGGAGTCACCTAGTGCAG” was run?
Its binding signal is 4900 fluorescence intensity (a.u.).

“TTTCTGTGACGGCCCGCGTAGCTTCGGAGGAAGCGACCACCGGAGTCACCTAGTGCAG” was tested. Which binding signal did it give?
Its binding signal is 47700 fluorescence intensity (a.u.).

For “CGCGCGAGTGCTAGGAAGCTGAGTCACGCCCGCCCTCCTCCGGAGTCACCTAGTGCAG”, which binding signal is on record?
Its binding signal is 10700 fluorescence intensity (a.u.).

Which binding signal does the source give for “CCTGCATGCGTGGCTGCGCTCACTGTCGTTATTTGCTTTACGGAGTCACCTAGTGCAG” here?
The binding signal was 5080 fluorescence intensity (a.u.).

With “ACGGATTCCTGTTAATAGAGTGTTTCCGTAATATGTGGCACGGAGTCACCTAGTGCAG” as the sequence, how does the binding signal read?
Its binding signal is 3820 fluorescence intensity (a.u.).

“GATTCATTTAACAATTATATGAATGTGGGAAATGCTAGAACGGAGTCACCTAGTGCAG” was tested. Which binding signal did it give?
Its binding signal is 44400 fluorescence intensity (a.u.).

With “ACTCTAAATTTAAACTTTTCACTCAATTGAAACTTTTCAACGGAGTCACCTAGTGCAG” as the sequence, how does the binding signal read?
Its binding signal is 24700 fluorescence intensity (a.u.).

With “GGATCCCATTAACACGTGTCACCGTGGCATGCCACGTCATCGGAGTCACCTAGTGCAG” as the sequence, how does the binding signal read?
Its binding signal is 51400 fluorescence intensity (a.u.).

Which binding signal does the source give for “CCGCGCCACCTCATGCCGTGACGTGCAGATCCCCTCCTCCCGGAGTCACCTAGTGCAG” here?
The binding signal was 7890 fluorescence intensity (a.u.).

Which binding signal does the source give for “CCACCACGTACAGTGCTTTCCTAGGCAGAAGCCCACTATCCGGAGTCACCTAGTGCAG” here?
Its binding signal is 3490 fluorescence intensity (a.u.).

With “AAGTAGCCCGGATCTCCCAGCTTCCCTCGAGCTGACCTCACGGAGTCACCTAGTGCAG” as the sequence, how does the binding signal read?
Its binding signal is 3960 fluorescence intensity (a.u.).

With “TCATCTCATCTCTCCACGTCACCCGACTCCGACTCCGTGGCGGAGTCACCTAGTGCAG” as the sequence, how does the binding signal read?
The binding signal was 16900 fluorescence intensity (a.u.).

Which binding signal does the source give for “TATATACTCTCTTCGTTTCAAAATGTTTGACGCCGTTAACCGGAGTCACCTAGTGCAG” here?
The binding signal was 3670 fluorescence intensity (a.u.).

How did the binding signal turn out when “TTTCCGCTATCGCGGTGCGCGCGGAAGGCCCCGCTGCGGCCGGAGTCACCTAGTGCAG” was run?
Its binding signal is 39200 fluorescence intensity (a.u.).

With “CGTCGCCGTCGCCTCGCCTCGTCACGGCCGCCTCCGCCATCGGAGTCACCTAGTGCAG” as the sequence, how does the binding signal read?
Its binding signal is 7920 fluorescence intensity (a.u.).

Which binding signal does the source give for “CTCCGCAGTCGTAGGCCCACGCGAACCATTCCGTGTGCAACGGAGTCACCTAGTGCAG” here?
Its binding signal is 52000 fluorescence intensity (a.u.).

With “GCCGCTACAAACCGTGGGCAAGACGTGTCGCCATGGGAGCCGGAGTCACCTAGTGCAG” as the sequence, how does the binding signal read?
Its binding signal is 4560 fluorescence intensity (a.u.).

How did the binding signal turn out when “ACCCGCGCGCCGGCCGCGTCATCGACGACATCGTGCGTACCGGAGTCACCTAGTGCAG” was run?
Its binding signal is 3920 fluorescence intensity (a.u.).

With “CGAGGTGAGGCGGAGGGGAGGCAGAGGGGTAGAGGAGGGTCGGAGTCACCTAGTGCAG” as the sequence, how does the binding signal read?
Its binding signal is 5260 fluorescence intensity (a.u.).

Which binding signal does the source give for “GTGGGCCATCTGACAGTGCATACAGGAACTTTCCCCTTCTCGGAGTCACCTAGTGCAG” here?
The binding signal was 4930 fluorescence intensity (a.u.).

Which binding signal does the source give for “TGTGGACAATGCTAGAAAGTCTTACATTGTCAAACGGATGCGGAGTCACCTAGTGCAG” here?
The binding signal was 39500 fluorescence intensity (a.u.).

With “AACCATAATGTTTGTGACACATTAAGGGCCTGTTCACTTTCGGAGTCACCTAGTGCAG” as the sequence, how does the binding signal read?
Its binding signal is 3660 fluorescence intensity (a.u.).

For “ACCAGGTGGCTACAGCTGGCTAAATACCCAGTCACTACCACGGAGTCACCTAGTGCAG”, which binding signal is on record?
Its binding signal is 3680 fluorescence intensity (a.u.).

With “TATAAGCACAATGCAGCCTAGTTGTTGCCGTGACCTGAGTCGGAGTCACCTAGTGCAG” as the sequence, how does the binding signal read?
The binding signal was 3180 fluorescence intensity (a.u.).

Which binding signal does the source give for “CGTACTCATCTCCTACACATCATCTCCAATTAATCTAATTCGGAGTCACCTAGTGCAG” here?
The binding signal was 3180 fluorescence intensity (a.u.).

How did the binding signal turn out when “CCGTCTTTTCTTTCTTCACGCCAGCGTCGCCGTGGTCAAGCGGAGTCACCTAGTGCAG” was run?
Its binding signal is 3650 fluorescence intensity (a.u.).

Which binding signal does the source give for “TTCGACACAGTCATACGTGAGTCGGATGGAGTTAGGTCTGCGGAGTCACCTAGTGCAG” here?
Its binding signal is 4150 fluorescence intensity (a.u.).

“TTGGACAAATCATTTGGCAAAATTTCAAAGTTTTGAATCTCGGAGTCACCTAGTGCAG” was tested. Which binding signal did it give?
The binding signal was 28600 fluorescence intensity (a.u.).

How did the binding signal turn out when “AGACCGCTCGCGCGTACGTGACGCGATCGGGCAGCGCGGGCGGAGTCACCTAGTGCAG” was run?
Its binding signal is 4060 fluorescence intensity (a.u.).

Which binding signal does the source give for “GTCTTCACAAATCCGATGACGCCACGTCATCTATCCGGCCCGGAGTCACCTAGTGCAG” here?
The binding signal was 46400 fluorescence intensity (a.u.).

With “GTCGTCTAGTAGTAGTAGCCTACCACCACCTCCCTCGGCGCGGAGTCACCTAGTGCAG” as the sequence, how does the binding signal read?
The binding signal was 3230 fluorescence intensity (a.u.).

“ATAAAGTAACACATACACAAAGCCACATCATCAATATTTTCGGAGTCACCTAGTGCAG” was tested. Which binding signal did it give?
Its binding signal is 8990 fluorescence intensity (a.u.).

How did the binding signal turn out when “ACATCACCACCCACCTCACCCTGCCGCTCCCGAGCGCGATCGGAGTCACCTAGTGCAG” was run?
Its binding signal is 4000 fluorescence intensity (a.u.).

How did the binding signal turn out when “TATGTGTTGACACCAAGGCTGACTCGGTTTTCGTCAAGGTCGGAGTCACCTAGTGCAG” was run?
Its binding signal is 6530 fluorescence intensity (a.u.).

With “TGGTACAAGGATTTGTCCTGTCAACATGGCAATCCTCTGCCGGAGTCACCTAGTGCAG” as the sequence, how does the binding signal read?
Its binding signal is 3360 fluorescence intensity (a.u.).
